These results are taken from PubChem BioAssay (EPA / NIEHS).

Inconclusive results are not listed. Active and inactive are the calls of the source. Rule for the calls, unless noted: active = hit-call score of the fitted dose curve at least 0.9, where 1 is the maximum; inactive = score below 0.9.

For assay [1], the target named is Oxysterols receptor LXR-beta (Homo sapiens) (UniProt P55055). Nature of the assay: ATG_LXRb_TRANS: Attagene TRANS-FACTORIAL HepG2 Assay for human Liver X Receptor beta (LXRb) (AID 2282981; active = hit-call score of the fitted dose curve at least 0.9, where 1 is the maximum). As to conditions: HepG2 Attagene TRANS GAL4-LXRb reporter, mRNA. The method in brief:
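Measures induction of a Gal4-driven reporter transcript in HepG2 cells expressing an exogenous LXRb-Gal4 fusion. Cells are exposed to compound for 24 h before RNA isolation and RT-PCR with capillary electrophoresis detection.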

The target of assay [2] is Hepatocyte nuclear factor 4-alpha (Homo sapiens) (UniProt P41235). Nature of the assay: ATG_HNF4a_TRANS: Attagene TRANS-FACTORIAL HepG2 Assay for human Hepatocyte Nuclear Factor 4 alpha (HNF4a) (AID 2282982; active = hit-call score of the fitted dose curve at least 0.9, where 1 is the maximum). The conditions noted are these: HepG2 HNF4a transactivation reporter, mRNA readout. The method in brief:
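In this trans-factorial format, a chimeric HNF4a-GAL4 fusion drives a GAL4-UAS reporter in transfected HepG2 liver cells. After 24 h treatment, reporter mRNA induction is measured by RT-PCR with capillary electrophoresis, relative to DMSO.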

Assay [3] concerns the target Transcriptional activator Myb (Homo sapiens) (UniProt P10242). Nature of the assay: ATG_Myb_CIS: Attagene CIS-FACTORIAL HepG2 Assay for human Myeloblastosis (Myb) Proto-Oncogene Transcription Factor (AID 2282986). As to conditions: HepG2 Attagene CIS-FACTORIAL Myb reporter transcription; actives raise or lower the signal. The method in brief:
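Transiently transfected HepG2 cells carrying a multiplexed cis-promoter reporter set report endogenous Myb activity after 24 h compound exposure. Reporter mRNA is read by RT-PCR with capillary electrophoresis of fluorescent products, fitted bidirectionally against DMSO.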

The target in assay [4] is Nuclear respiratory factor 1 (Homo sapiens) (UniProt Q16656). Nature of the assay: ATG_NRF1_CIS: Attagene CIS-FACTORIAL HepG2 Assay for human Nuclear Respiratory Factor 1 (NRF1) Orphan Gene (AID 2282987). As to conditions: HepG2 NRF1 cis-element reporter, Attagene multiplex; actives raise or lower the signal. The method in brief:
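HepG2 cells transiently transfected with multiple cis-regulated reporter units, exposed 24 h. Reporter mRNAs measured by RT-PCR, fluorescent labelling, HpaI digestion and capillary electrophoresis; bidirectional fitting against DMSO.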

Assay [5] can be described thus: ATG_NFI_CIS: Attagene CIS-FACTORIAL HepG2 Assay for human Nuclear Factor I (NFI) (AID 2282989). As to conditions: HepG2 cis-regulatory reporter, NFI response element transcription; actives raise or lower the signal. The method in brief:
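HepG2 cells transiently transfected with cis-element-driven multiplexed reporter transcription units, dosed for 24 h. Reporter mRNA quantified by RT-PCR, fluorescent labelling, HpaI digestion and capillary electrophoresis; bidirectional fit versus DMSO baseline.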

Assay [6] addresses Myc proto-oncogene protein (Homo sapiens) (UniProt P01106). In words: ATG_Myc_CIS: Attagene CIS-FACTORIAL HepG2 Assay for human Myelocytomatosis (Myc) Proto-Oncogene Transcription Factor (AID 2282990). As to conditions: HepG2, Attagene cis-reporter transcription factor activity; actives raise or lower the signal. The method in brief: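 HepG2 cells transiently transfected with multiple cis-promoter-driven reporter transcription units, so endogenous TF activity is read. After 24 h compound exposure, reporter mRNA was quantified by RT-PCR, 6-FAM labelling, HpaI digestion and capillary electrophoresis; bidirectional fit versus DMSO.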

Assay [7] in a line: ATG_NF_kB_CIS: Attagene CIS-FACTORIAL HepG2 Assay for human Nuclear Factor Kappa B (NF-kB) (AID 2282991). As to conditions: HepG2 Attagene cis-factorial NF-kB reporter mRNA; actives raise or lower the signal. The method in brief: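 HepG2 cells transfected with cis-promoter-driven reporter units, so endogenous transcription factor activity is measured. Reporter mRNA quantified 24 h after dosing by RT-PCR and capillary electrophoresis, with bidirectional fitting against DMSO.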

A short description of assay [8]: ATG_NRF2_ARE_CIS: Attagene CIS-FACTORIAL HepG2 Assay for human Nuclear Factor Erythroid 2 Related Factor 2 (NFR2) response to Antioxidant Response Elements (ARE) (AID 2282992). As to conditions: HepG2 Attagene ARE/NRF2 reporter, transcription factor activity; actives raise or lower the signal. The method in brief: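 Fluorescence intensity of reporter-specific cDNA fragments, separated by capillary electrophoresis, reflects mRNA induction in transfected HepG2 cells at 24 h. Activity is fitted bidirectionally, DMSO serving as baseline.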

Assay [9] is described as follows: ATG_Oct_MLP_CIS: Attagene CIS-FACTORIAL HepG2 Assay for human Octamer-Binding Transcription Factor (Oct) (AID 2282993). As to conditions: HepG2 Attagene cis-factorial Oct reporter, mRNA; actives raise or lower the signal. The method in brief: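 HepG2 cells transiently transfected with cis-promoter-driven multiplexed reporter transcription units, dosed for 24 h. Reporter mRNA quantified by RT-PCR, fluorescent labelling, HpaI digestion and capillary electrophoresis; bidirectional fits versus DMSO baseline.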

Assay [10] deals with Cellular tumor antigen p53 (Homo sapiens) (UniProt P04637). Nature of the assay: ATG_p53_CIS: Attagene CIS-FACTORIAL HepG2 Assay for human p53 Transcription Factor (AID 2282994). The conditions noted are these: HepG2 p53 cis-element reporter, Attagene mRNA; actives raise or lower the signal. The method in brief:
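Transiently transfected HepG2 (multiple cis reporter transcription units); exposure 24 h; reporter RNA via RT-PCR, 6-FAM extension, 2 h HpaI digest at 37 C, CE detection; DMSO baseline.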

Assay [11] can be described thus: ATG_M_06_TRANS: Attagene TRANS-FACTORIAL HepG2 Assay for M06 Transcription Factor (Internal Marker) (AID 2282983; active = hit-call score of the fitted dose curve at least 0.9, where 1 is the maximum). The conditions noted are these: HepG2 Attagene TRANS M06 internal marker reporter. The method in brief:
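Background-control reporter readout: after 24 h chemical exposure of transiently transfected HepG2 (GAL4-UAS reporter units), mRNA quantified by RT-PCR with fluorescent labeling and capillary electrophoresis. Gain-of-signal fitting against DMSO baseline.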

Assay [12] in a line: ATG_M_32_TRANS: Attagene TRANS-FACTORIAL HepG2 Assay for M32 Transcription Factor (Internal Marker) (AID 2282984; active = hit-call score of the fitted dose curve at least 0.9, where 1 is the maximum;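 note: transcript level of a background control reporter unit measured by RT-PCR and capillary electrophoresis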). As to conditions: HepG2 Attagene TRANS M32 internal marker reporter. The method in brief: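 After 24 h dosing of transfected HepG2 cells, total RNA was reverse-transcribed, reporter sequences PCR-amplified, 6-FAM labelled by primer extension and HpaI-digested before capillary electrophoresis. Signal increase over DMSO was fitted.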

Assay [13] has as its target Nuclear receptor subfamily 4 group A member 2 (Homo sapiens) (UniProt P43354). In words: ATG_NURR1_TRANS: Attagene TRANS-FACTORIAL HepG2 Assay for human Nuclear Receptor Related Protein 1 (NURR1) (AID 2282985; active = hit-call score of the fitted dose curve at least 0.9, where 1 is the maximum). As to conditions: HepG2 Attagene TRANS reporter, mRNA readout. The method in brief: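 Chimeric NR-Gal4 fusion activity measured in HepG2 after 24 h treatment. Reporter transcripts detected by RT-PCR and capillary electrophoresis fluorescence; positive-direction curve fitting against DMSO.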

The target in assay [14] is Oxysterols receptor LXR-alpha (Homo sapiens) (UniProt Q13133). Nature of the assay: ATG_LXRa_TRANS: Attagene TRANS-FACTORIAL HepG2 Assay for human Liver X Receptor alpha (LXRa) (AID 2282980; active = hit-call score of the fitted dose curve at least 0.9, where 1 is the maximum). As to conditions: HepG2 Attagene TRANS reporter, LXRa transactivation. The method in brief: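 Chemical-induced reporter mRNA measured by RT-PCR with fluorescent labelling and capillary electrophoresis after 24 h dosing of transiently transfected HepG2 cells expressing exogenous NR-Gal4 chimeras; increases scored against DMSO baseline.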
Chain of Oxysterols receptor LXR-alpha (Homo sapiens) (Q13133 whole entry, looked up, the tested form may be a part): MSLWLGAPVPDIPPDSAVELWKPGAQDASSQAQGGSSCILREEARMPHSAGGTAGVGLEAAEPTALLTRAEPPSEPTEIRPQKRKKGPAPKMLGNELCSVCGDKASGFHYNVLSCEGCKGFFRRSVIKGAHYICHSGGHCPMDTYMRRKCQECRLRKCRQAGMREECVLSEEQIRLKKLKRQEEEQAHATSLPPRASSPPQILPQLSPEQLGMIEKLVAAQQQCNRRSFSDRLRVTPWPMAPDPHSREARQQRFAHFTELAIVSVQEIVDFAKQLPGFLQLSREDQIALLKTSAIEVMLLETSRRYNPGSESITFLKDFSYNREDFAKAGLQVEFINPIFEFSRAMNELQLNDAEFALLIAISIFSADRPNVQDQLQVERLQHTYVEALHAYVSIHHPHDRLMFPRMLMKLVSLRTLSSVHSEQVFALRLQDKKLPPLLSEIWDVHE

Chain of Transcriptional activator Myb (Homo sapiens) (P10242 whole entry, looked up): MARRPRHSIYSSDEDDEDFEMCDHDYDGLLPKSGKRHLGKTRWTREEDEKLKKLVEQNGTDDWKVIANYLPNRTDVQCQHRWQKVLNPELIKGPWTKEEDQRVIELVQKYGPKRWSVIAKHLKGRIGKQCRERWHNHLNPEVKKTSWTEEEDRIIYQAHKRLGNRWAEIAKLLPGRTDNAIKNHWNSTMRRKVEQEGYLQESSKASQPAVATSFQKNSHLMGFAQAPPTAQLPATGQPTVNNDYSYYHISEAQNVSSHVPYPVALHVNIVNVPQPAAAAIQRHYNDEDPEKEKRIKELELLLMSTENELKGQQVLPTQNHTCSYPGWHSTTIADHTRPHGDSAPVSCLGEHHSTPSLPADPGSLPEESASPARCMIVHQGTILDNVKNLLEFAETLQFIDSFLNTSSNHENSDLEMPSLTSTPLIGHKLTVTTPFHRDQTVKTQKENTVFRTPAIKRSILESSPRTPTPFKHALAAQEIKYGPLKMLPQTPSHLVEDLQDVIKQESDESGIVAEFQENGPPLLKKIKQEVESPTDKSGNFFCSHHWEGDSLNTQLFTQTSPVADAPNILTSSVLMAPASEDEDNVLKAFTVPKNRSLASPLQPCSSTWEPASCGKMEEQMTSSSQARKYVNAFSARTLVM
Chain of Oxysterols receptor LXR-beta (Homo sapiens) (P55055 whole entry, looked up, the tested form may be a part): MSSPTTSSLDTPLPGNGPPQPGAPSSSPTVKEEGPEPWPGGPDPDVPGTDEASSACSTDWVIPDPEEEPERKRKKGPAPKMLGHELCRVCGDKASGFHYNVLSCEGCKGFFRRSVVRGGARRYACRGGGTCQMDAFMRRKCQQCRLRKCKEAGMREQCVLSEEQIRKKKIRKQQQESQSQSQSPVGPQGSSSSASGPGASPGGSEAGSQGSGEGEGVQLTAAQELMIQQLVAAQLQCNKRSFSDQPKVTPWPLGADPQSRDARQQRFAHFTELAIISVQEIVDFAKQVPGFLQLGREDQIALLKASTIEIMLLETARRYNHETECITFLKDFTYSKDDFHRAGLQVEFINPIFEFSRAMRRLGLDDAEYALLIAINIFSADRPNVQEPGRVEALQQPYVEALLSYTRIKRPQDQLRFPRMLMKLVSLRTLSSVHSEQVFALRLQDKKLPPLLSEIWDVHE
Chain of Hepatocyte nuclear factor 4-alpha (Homo sapiens) (P41235 whole entry, looked up, the tested form may be a part): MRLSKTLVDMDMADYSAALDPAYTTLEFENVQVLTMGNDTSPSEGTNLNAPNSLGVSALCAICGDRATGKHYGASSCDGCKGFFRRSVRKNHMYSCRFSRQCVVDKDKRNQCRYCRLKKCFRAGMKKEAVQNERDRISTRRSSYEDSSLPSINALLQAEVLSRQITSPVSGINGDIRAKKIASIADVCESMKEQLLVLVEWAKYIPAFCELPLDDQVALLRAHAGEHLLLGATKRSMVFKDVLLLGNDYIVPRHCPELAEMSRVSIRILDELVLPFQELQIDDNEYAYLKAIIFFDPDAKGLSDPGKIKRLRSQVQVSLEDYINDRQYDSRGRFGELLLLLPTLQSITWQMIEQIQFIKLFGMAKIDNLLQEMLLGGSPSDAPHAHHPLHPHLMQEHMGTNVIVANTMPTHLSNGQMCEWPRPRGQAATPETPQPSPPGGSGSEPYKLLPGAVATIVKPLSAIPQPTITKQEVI
Chain of Myc proto-oncogene protein (Homo sapiens) (P01106 whole entry, looked up): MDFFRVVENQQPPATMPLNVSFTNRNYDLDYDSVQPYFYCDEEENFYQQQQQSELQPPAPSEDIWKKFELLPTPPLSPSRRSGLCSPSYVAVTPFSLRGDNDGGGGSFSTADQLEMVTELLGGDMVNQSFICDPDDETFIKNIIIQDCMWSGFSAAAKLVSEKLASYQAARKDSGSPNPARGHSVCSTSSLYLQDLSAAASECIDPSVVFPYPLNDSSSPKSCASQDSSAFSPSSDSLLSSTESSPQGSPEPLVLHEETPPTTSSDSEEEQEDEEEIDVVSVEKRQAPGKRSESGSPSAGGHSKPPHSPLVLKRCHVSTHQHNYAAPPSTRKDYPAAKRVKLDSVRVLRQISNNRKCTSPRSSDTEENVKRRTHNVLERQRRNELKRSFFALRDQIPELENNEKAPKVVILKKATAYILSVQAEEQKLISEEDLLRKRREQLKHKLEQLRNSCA
Chain of Nuclear receptor subfamily 4 group A member 2 (Homo sapiens) (P43354 whole entry, looked up, the tested form may be a part): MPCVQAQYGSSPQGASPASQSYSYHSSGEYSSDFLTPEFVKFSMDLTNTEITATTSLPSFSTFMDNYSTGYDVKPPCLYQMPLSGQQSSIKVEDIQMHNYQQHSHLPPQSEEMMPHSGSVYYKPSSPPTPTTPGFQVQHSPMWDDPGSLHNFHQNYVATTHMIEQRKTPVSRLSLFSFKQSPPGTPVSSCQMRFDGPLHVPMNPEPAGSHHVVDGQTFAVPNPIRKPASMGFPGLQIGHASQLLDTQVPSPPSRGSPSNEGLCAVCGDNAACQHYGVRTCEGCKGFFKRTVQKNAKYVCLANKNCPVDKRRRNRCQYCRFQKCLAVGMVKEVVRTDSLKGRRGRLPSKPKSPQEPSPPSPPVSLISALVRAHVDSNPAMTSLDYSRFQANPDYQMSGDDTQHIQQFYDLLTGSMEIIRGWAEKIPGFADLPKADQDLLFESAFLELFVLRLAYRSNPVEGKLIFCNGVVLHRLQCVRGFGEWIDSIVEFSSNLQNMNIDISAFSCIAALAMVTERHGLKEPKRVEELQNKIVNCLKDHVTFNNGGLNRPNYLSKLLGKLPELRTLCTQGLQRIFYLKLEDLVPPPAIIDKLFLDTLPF
Chain of Cellular tumor antigen p53 (Homo sapiens) (P04637 whole entry, looked up): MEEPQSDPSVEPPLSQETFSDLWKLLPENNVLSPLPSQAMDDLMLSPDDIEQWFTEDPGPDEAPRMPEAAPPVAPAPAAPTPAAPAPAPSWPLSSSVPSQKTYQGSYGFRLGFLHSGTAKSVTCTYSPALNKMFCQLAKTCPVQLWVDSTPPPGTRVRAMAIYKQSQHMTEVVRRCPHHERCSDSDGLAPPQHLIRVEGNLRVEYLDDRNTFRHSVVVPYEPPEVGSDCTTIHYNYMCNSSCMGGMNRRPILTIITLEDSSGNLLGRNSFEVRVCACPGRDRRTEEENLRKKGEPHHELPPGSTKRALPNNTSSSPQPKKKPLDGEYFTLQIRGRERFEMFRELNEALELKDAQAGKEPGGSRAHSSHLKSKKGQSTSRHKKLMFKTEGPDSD
Chain of Nuclear respiratory factor 1 (Homo sapiens) (Q16656 whole entry, looked up): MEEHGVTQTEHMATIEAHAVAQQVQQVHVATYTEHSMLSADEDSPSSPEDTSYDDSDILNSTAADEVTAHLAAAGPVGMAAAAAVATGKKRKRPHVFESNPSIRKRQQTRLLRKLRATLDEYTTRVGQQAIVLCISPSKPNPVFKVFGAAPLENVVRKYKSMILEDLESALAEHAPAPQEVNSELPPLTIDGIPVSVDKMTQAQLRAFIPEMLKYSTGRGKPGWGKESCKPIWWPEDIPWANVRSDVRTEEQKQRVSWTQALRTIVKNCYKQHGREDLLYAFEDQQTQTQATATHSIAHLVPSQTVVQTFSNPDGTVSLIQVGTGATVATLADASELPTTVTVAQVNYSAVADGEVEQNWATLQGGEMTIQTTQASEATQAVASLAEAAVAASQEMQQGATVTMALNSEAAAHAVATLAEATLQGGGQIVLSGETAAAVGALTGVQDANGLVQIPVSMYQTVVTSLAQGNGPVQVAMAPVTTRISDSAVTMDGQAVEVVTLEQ

For the molecule `CC1CCC2CC1C2(C)C` (configuration not stated), the outcome in assay [1], in [2], in assay [3], in assay [4], in [5] and in [6] was inactive. The outcome in [7], in [8], in assay [9] and in assay [10] was inactive.
`O=C1O[C@@H]2[C@@H](O)[C@H](O)O[C@@H]2[C@H]1O`: the outcome in assay [1], in assay [2], in assay [11], in assay [3], in assay [4] and in assay [5] was inactive. Besides, the molecule was called inactive in assay [6], in assay [7], in [8], in [9] and in assay [10].
For the molecule `CC[C@]12CCCN3CCc4c(n(c5ccccc45)[C@@](O)(C(=O)OC)C1)[C@@H]32`, the call in assay [2], in assay [11], in [12], in assay [3], in assay [4] and in assay [5] was inactive. Besides, the call in assay [6], in assay [8] and in assay [9] was inactive. For the same molecule, the half-maximal activity concentration (AC50) was 170 µM (active) in [7] and 164 µM (active) in assay [10].
For `O=C(O)c1snc(Cl)c1Cl`, the molecule was called inactive in assay [1], in assay [2], in assay [11], in assay [12], in [3] and in assay [4]. In addition, the molecule was classed as inactive in assay [5], in assay [6] and in assay [10]. In addition, the AC50 in assay [7] was 100 µM (active); in assay [8], 27.4 µM (active); in assay [9], 155 µM (active).
Turning to `OCCOc1cccc(OCCO)c1`, the outcome in [1], in [2], in assay [11], in assay [3], in assay [4] and in assay [5] was inactive. Moreover, the call in assay [6], in assay [7], in [8] and in assay [9] was inactive.
With `C=C[C@@H](C)CCC=C(C)C`, the call in [1], in [11], in [12], in assay [13], in assay [3] and in assay [4] was inactive. Besides, the call in assay [5], in [6], in [7], in assay [8], in [9] and in assay [10] was inactive.
For the molecule `C=C(C)C(=O)NCCCN(C)C`, the result in [1], in [2], in [3], in [4], in assay [5] and in assay [6] was inactive. The molecule was classed as inactive in assay [7], in assay [8], in assay [9] and in [10].
Turning to `O=C(O)Cc1cccc2ccccc12`, the molecule was called inactive in assay [2], in assay [11], in assay [12], in assay [13], in assay [3] and in assay [5]. Further, the result in assay [6], in assay [7] and in [9] was inactive.
For the molecule `CCC(C(=O)NC(N)=O)c1ccccc1` (configuration not stated), the molecule was called inactive in [1], in [11], in assay [12], in assay [3], in assay [4] and in assay [5]. Further, the call in assay [6], in assay [7], in assay [8], in assay [9] and in assay [10] was inactive.
Consider `CC1=CC(=O)NS(=O)(=O)O1`, for which the result in assay [1], in [2], in [11], in [12], in [3] and in assay [4] was inactive. Also, the molecule was called inactive in [5], in [6], in assay [7], in assay [8] and in assay [9].
Take `NCCCCCCN`: the molecule was classed as inactive in [1], in [2], in assay [12], in [3], in [4] and in assay [5]. Further, the outcome in [6], in assay [7], in [8], in assay [9] and in assay [10] was inactive.
In the case of `CC(C)=CCC[C@](C)(O)[C@@H]1CC=C(C)CC1`, the outcome in assay [14], in assay [3], in [4], in assay [6], in assay [7] and in assay [9] was inactive. The outcome in assay [10] was inactive.
As for `O=C[C@H](O)[C@H](O)[C@H](O)CO`, the call in assay [11], in [13], in [3], in assay [4], in assay [5] and in assay [6] was inactive. The outcome in [9] and in assay [10] was inactive.
For the molecule `CC(C)[C@@H]1CC[C@@H](C)CC1=O`, the outcome in [2], in assay [3], in [4], in [6], in assay [8] and in assay [10] was inactive.
On to `CCCCCC(CO)CCC` (configuration not stated), for which the molecule was called inactive in [11], in assay [4], in assay [6], in [8] and in assay [9].
With `CCOc1ccccc1OCC`, the result in [2], in [11], in [3], in [4], in [5] and in assay [6] was inactive. Besides, the outcome in [8], in assay [9] and in assay [10] was inactive.
As to `Sc1nc(S)nc(S)n1`, the molecule was classed as inactive in assay [2], in assay [11], in assay [3], in [4], in assay [5] and in [6]. The outcome in assay [7], in assay [9] and in assay [10] was inactive.
